Results published in PubChem BioAssay (Tox21).
Records with an inconclusive call do not appear. The source made the active and inactive calls. Unless noted, calls come from the whole dose curve; as a rule, active = well fitted curve in the direction sought with a large enough effect in the repeat runs; inconclusive = weak or mixed curves; inactive = no such curve, though single readings can be large; an effect the other way counts as inactive or inconclusive.

How the values were obtained:
[1] = qHTS assay to identify small molecule agonists of the AP-1 signaling pathway (AID 1159526; calls by dose curve)
[2] = tested on: estrogen-related receptor alpha (ERRalpha) with PGC-1alpha coactivator, human; assay: qHTS assay to identify small molecule antagonists of the estrogen related receptor signaling pathway with the pleiotropic PPARgamma coactivator (PGC) (AID 1224821; calls by dose curve;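 note: series mostly up to about 46 µM; lower luminescence signal means antagonism of PGC/ERR signalling; nearly all actives have a fitted effect of over 50% in size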)
Summary of the method: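 Screening used NTP's PGC/ERR cells, dosed via pin tool with compound in DMSO alongside positive and negative controls. After 18 h at 37 C, One-Glo reagent sat 30 min at room temperature before luminescence detection.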

[3] = qHTS assay to identify small molecule agonists of the estrogen related receptor signaling pathway with the pleiotropic PPARgamma coactivator (PGC) (AID 1224823)
Summary of the method: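 In this quantitative high-throughput screen, an 18 h, 37 C treatment of PGC/ERR cells with compounds in DMSO preceded a One-Glo luminescence read taken after 30 min at room temperature.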

[4] = qHTS assay to identify small molecule antagonists of the vitamin D receptor (VDR) signaling pathway - cell viability counter screen (AID 743225); note: nearly all actives have a fitted effect of over 50% in size
Summary of the method: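 Viability counter screen run in the same wells as the beta-lactamase reporter assay: HEK 293T VDR-UAS-bla cells, 16 h compound exposure at 37C with 3 nM (final) 1-alpha,25-dihydroxyvitamin D3. CellTiter-Glo luminescence, 30 min, room temperature.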

[5] = qHTS assay to identify small molecule agonists of the NFkB signaling pathway (AID 1159509; active = well fitted curve in the direction sought with a large enough effect in the signal ratio in the repeat runs, not every such curve was filed as active; the % refers to the signal ratio; note: series mostly up to about 61 µM)
Summary of the method: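 Beta-lactamase reporter assay run in quantitative high-throughput format on an NF-kB-responsive ME-180 line, with 5 hr compound treatment and a FRET-based blue/green fluorescence readout.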

[6] = qHTS assay to identify small molecule agonists of the NFkB signaling pathway - cell viability counter screen (AID 1159515; calls by dose curve; note: series mostly up to about 61 µM; nearly all actives have a fitted effect of over 55% in size)
Summary of the method: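 Plate 2,000 NFkB-bla ME-180 cells/well; incubate overnight. Add compounds, 5 hr at 37 C. Add FRET substrate, 1.5 hr RT. Add CellTiter-Glo, 30 min RT; read luminescence.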

[7] = qHTS assay to identify small molecule agonists of the endoplasmic reticulum stress response signaling pathway (AID 1159516; active = well fitted activation curve with a large enough effect in the signal ratio in the repeat runs, not every such curve was filed as active; the % refers to the signal ratio)
Summary of the method: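 Beta-lactamase expression from the ER stress response element in HeLa reporter cells is quantified with the LiveBLAzer B/G FRET substrate, read at 405 nm excitation after 2 hr at room temperature, following 5 hr compound treatment at 37 C.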

[8] = qHTS assay to identify small molecule agonists of the endoplasmic reticulum stress response signaling pathway - cell viability counter screen (AID 1159517; calls by dose curve; note: series mostly up to about 61 µM; nearly all actives have a fitted effect of over 50% in size)
Summary of the method: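 After overnight attachment, ESRE-bla HeLa cells were treated with Tox21 library compounds for 5 hr. CellTiter-Glo luminescence, read 30 min post-addition at room temperature, reported viability.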

[9] = qHTS assay to identify small molecule antagonists of the retinoid-related orphan receptor gamma (ROR-gamma) signaling pathway - cell viability counter screen (AID 1159520); note: nearly all actives have a fitted effect of over 50% in size
Summary of the method: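 Cytotoxicity was read from cellular ATP (CellTiter-Glo luminescence) after 16 hr at 37 C with 1 uM doxycycline induction. The inducer was added 2 hr after compound transfer to Tet-on ROR gamma CHO cells.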

[10] = molecular target: Nuclear receptor ROR-gamma (Homo sapiens) (UniProt P51449); assay: qHTS assay to identify small molecule antagonists of the retinoid-related orphan receptor gamma (ROR-gamma) signaling pathway (AID 1159521)
Summary of the method: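 Luminescence readout (ONE-Glo, 30 min RT) after 16 h doxycycline induction; loss of signal scored as antagonism. CHO cells with TET-inducible RORγ and RORE-LUC reporter; compounds added 2 h before 1 uM final doxycycline.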

[11] = qHTS assay to identify small molecule antagonists of the retinoid acid receptor (RAR) signaling pathway - cell viability counter screen (AID 1159551); note: nearly all actives have a fitted effect of over 35% in size
Summary of the method: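 Viability of C3RL4 cells is quantified from ATP by luminescence after 6 h treatment at 37 C with compounds and 1 uM retinol.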

[12] = molecular target: Retinoic acid receptor RXR-alpha (Homo sapiens) (UniProt P19793); assay: qHTS assay to identify small molecule agonists of the RXR signaling pathway (AID 1159527; calls by dose curve; note: nearly all actives have a fitted effect of over 35% in size)
Chain of Retinoic acid receptor RXR-alpha (Homo sapiens) (P19793 whole entry, looked up): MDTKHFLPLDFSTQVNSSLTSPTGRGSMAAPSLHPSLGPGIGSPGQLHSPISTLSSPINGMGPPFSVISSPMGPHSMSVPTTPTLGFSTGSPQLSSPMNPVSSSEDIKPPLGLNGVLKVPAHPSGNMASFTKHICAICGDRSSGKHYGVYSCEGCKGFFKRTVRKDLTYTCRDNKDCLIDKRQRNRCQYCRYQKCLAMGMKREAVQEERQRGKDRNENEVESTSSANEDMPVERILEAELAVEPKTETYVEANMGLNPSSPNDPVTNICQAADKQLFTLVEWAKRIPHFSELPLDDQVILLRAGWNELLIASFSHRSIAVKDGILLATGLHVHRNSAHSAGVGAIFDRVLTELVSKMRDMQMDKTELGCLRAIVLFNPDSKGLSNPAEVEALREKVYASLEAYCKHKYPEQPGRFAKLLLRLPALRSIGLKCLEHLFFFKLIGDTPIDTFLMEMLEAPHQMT
Summary of the method: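 Agonist mode; 9-cis retinoic acid positive control. HEK 293T UAS-bla reporter cells, 2% charcoal-stripped FBS, 16 hr compound exposure at 37 C/5% CO2. LiveBLAzer B/G FRET substrate 2 hr RT; ex 405, em 460/530 nm.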

[13] = qHTS assay to identify small molecule agonists of the RXR signaling pathway - cell viability counter screen (AID 1159529)
Summary of the method: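 Luminescence from CellTiter-Glo (30 min, RT) measured viability in the same wells as the beta-lactamase reporter readout. Cells: GeneBLAzer RXR-alpha HEK 293T, 2% charcoal-stripped FBS. Compound exposure 16 hr, 37 C.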

[14] = qHTS assay to identify small molecule antagonists of the estrogen related receptor signaling pathway with the pleiotropic PPARgamma coactivator (PGC) cell viability counter screen (AID 1224822;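 note: series mostly up to about 46 µM; viability read after 17.5 h compound exposure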)
Summary of the method: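 Viable cell signal (CellTiter-Fluor, 30 min, 37 C/5% CO2) was measured in PGC/ERR cells after a 17.5 h compound incubation.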

[15] = qHTS assay to identify small molecule antagonists of the estrogen related receptor (ERR) signaling pathway from Tox21 library - cell viability counter screen (AID 1224834); note: nearly all actives have a fitted effect of over 30% in size
Summary of the method: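 In this quantitative HTS format, ERR cells receive compounds in DMSO and are incubated for 17.5 h at 37 C. Live-cell protease activity is then detected with CellTiter-Fluor.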

[16] = qHTS assay to identify small molecule antagonists of the retinoic acid receptor (RAR) signaling pathway (AID 1159552; note: nearly all actives have a fitted effect of over 50% in size)
Summary of the method: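 Luminescence from a RARE luciferase reporter in C3RL4 cells served as read-out. Cells received compounds together with 1 uM final retinol and incubated 6 hr at 37 C before detection reagent was added for 30 min at room temperature.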

[17] = qHTS assay to identify small molecule agonists of the retinoic acid receptor (RAR) signaling pathway (AID 1159553)
Summary of the method: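 Compounds dissolved in DMSO were pinned onto C3RL4 cells seeded the previous day, and plates were held 6 hr at 37 C. RARE-driven luciferase output was then read by luminescence.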
% is set by controls: 0 for no effect and ±100 for the full control effect.

CCCCCCCOC(=O)CCC
inactive: Potency [1]

NC/C=C/C(=O)O
inactive: Potency [1] | outcome [2] | outcome [3]

C[C@]12CCC(=O)C=C1CC[C@@H]1[C@@H]2CC[C@@]2(C)[C@H]1CC[C@]2(O)C(=O)CO
inactive: outcome [2] | outcome [3]

CN(C)C(=O)NC1(c2ccccc2)CCN(CCC[C@]2(c3ccc(Cl)c(Cl)c3)CCCN(C(=O)c3ccccc3)C2)CC1
inactive: Potency [4] | outcome [5] | outcome [6] | outcome [7] | outcome [8] | activity, negative = cytotoxicity [9] -2.5% [at 19 µM] | activity change, negative = inhibition [10] -21% [at 19 µM] | activation [1] 11.5% [at 15.8 µM] | activity change, negative = cytotoxicity [11] -1.37% [at 19 µM]

NC1=NCC2c3ccccc3Cc3ccccc3N12 (stereo not given)
inactive: Potency [4] | outcome [5] | outcome [6] | outcome [7] | outcome [8] | Potency [9] | Potency [10] | Potency [1] | Potency [12] | Potency [13] | outcome [11] | outcome [14] | Potency [15]

CC(C)C(=O)OC/C=C/c1ccccc1
inactive: Potency [4] | outcome [5] | outcome [6] | outcome [7] | outcome [8] | Potency [9] | Potency [10] | Potency [1] | Potency [12] | outcome [11] | Potency [15]

CCOC(=O)COc1ccc2c(c1)CC(NCC(O)c1cccc(Cl)c1)CC2 (stereo not given)
inactive: outcome [5] | outcome [6] | outcome [7] | outcome [8] | Potency [9] | Potency [10] | outcome [11] | Potency [16]

O=C(O)[C@@H](O)[C@H](O)[C@H](O)[C@@H](O)C(=O)O
inactive: Potency [4] | outcome [5] | outcome [6] | outcome [7] | outcome [8] | Potency [9] | Potency [10] | Potency [1] | Potency [12] | outcome [11] | Potency [15]

CCCCOc1cc(C(=O)NCCN(CC)CC)c2ccccc2n1
inactive: Potency [4] | outcome [5] | outcome [6] | outcome [7] | outcome [8] | Potency [9] | Potency [10] | outcome [11] | Potency [16] | Potency [17]

CO[C@@]1(NC(=O)CSCC#N)C(=O)N2C(C(=O)O)=C(CSc3nnnn3C)CS[C@@H]21
inactive: Potency [4] | outcome [5] | outcome [6] | outcome [7] | outcome [8] | Potency [9] | Potency [10] | Potency [1] | Potency [12] | Potency [13] | outcome [11] | Potency [16] | outcome [14] | Potency [15]

Clc1cccc(-c2cc(Cl)cc(Cl)c2)c1
inactive: Potency [4] | outcome [5] | outcome [6] | outcome [7] | outcome [8] | Potency [9] | Potency [10] | Potency [12] | outcome [11] | Potency [16] | Potency [17] | Potency [15]

CC(C)C(=O)OCC(C)(C)C(O)C(C)C (stereo not given)
inactive: Potency [4] | outcome [5] | outcome [6] | outcome [7] | outcome [8] | Potency [9] | Potency [10] | Potency [1] | Potency [12] | Potency [13] | outcome [11] | Potency [16] | Potency [17] | Potency [15]

CCCc1c2oc(C(=O)O)cc(=O)c2cc2c(=O)cc(C(=O)O)n(CC)c12
inactive: Potency [4] | outcome [5] | outcome [6] | outcome [7] | outcome [8] | Potency [9] | Potency [10] | Potency [12] | Potency [13] | outcome [11] | Potency [16] | Potency [15]
